PrPC surface inh = cell surface PrPC inhibition, primary TR-FRET screen. AID 720596. P04156. inhibition, % at 13.8 µM. TR-FRET read-out. 370,000 tested, 0.43% active; in the data active = inhibition above about 24%; note: 0% = median of the test wells and 100% = reference compound wells
Mtb hypoxia inh = Mtb hypoxia fluorescent reporter inhibition. M. tuberculosis hypoxia-regulated fluorescent reporter, fluorescence. fluorescence inhibition, % (no concentration beside the values). 300,000 tested, 0.1% active. AID 1159583; in the data active = fluorescence inhibition mostly above about 23%, no sharp cut-off; inactive = mostly below about 17%
Y pestis TopoI = inhibitors of Yersinia pestis topoisomerase I; 360,000 tested, 0.064% active; AID 504884; Y. pestis Topo-I cleavage product accumulation, plate reader; activity, % at 10 µM; in the data active = activity above about 50%, passing the limit was not always enough
PrP UTR inh = suppresses PrP 5' UTR mRNA reporter expression; cell-based PrP 5' UTR mRNA reporter, plate reader; inhibition, % (test concentration not listed); 340,000 tested, 0.35% active; in the data active = inhibition above about 52%; note: 0 = median of the neutral control wells
Mtb FBA inh = inhibits M. tuberculosis FBA enzyme; inhibition, % at 1 µM; P9WQA3; purified M. tuberculosis FBA, fluorescence read-out; 360,000 tested, 2.3% active; AID 588726;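 note: 0% = vehicle and 100% = reference inhibitor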
Target sequence (P9WQA3 whole entry, looked up): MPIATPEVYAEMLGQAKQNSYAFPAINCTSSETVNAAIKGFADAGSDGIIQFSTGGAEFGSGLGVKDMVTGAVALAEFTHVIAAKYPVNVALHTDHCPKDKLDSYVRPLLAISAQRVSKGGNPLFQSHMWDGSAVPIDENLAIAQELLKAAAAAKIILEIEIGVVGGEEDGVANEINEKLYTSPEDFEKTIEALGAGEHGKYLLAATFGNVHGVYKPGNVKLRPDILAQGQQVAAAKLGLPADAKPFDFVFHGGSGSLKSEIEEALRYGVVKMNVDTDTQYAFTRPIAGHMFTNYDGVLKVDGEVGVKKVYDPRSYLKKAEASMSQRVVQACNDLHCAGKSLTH
GDH-TPI counter-1 = inhibits GDH-TPI coupling enzymes, artifact for Mtb FBA screen | GDH-TPI coupled enzyme counterscreen, NADH absorbance | inhibition, % at 4.8 µM | 360,000 tested, 1.2% active | AID 588335; in the data active = inhibition above about 30%;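 note: 0% = DMSO wells and 100% = wells lacking the enzyme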
Mtb FBA confirm = Mtb FBA inhibition, confirmed | purified M. tuberculosis FBA, fluorescence read-out | 5,600 tested, 78% active | shares compounds with Mtb FBA inh | inhibition, % at 1 µM;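 note: 0% = vehicle wells and 100% = reference inhibitor wells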
GDH-TPI counter-2 = inhibits GDH-TPI coupling enzymes, flagging Mtb FBA hits; inhibition, % at 1 µM; GDH-TPI coupled enzyme counterscreen, fluorescence; shares compounds with Mtb FBA inh; 5,600 tested, 81% active; in the data active = inhibition above about 10%
GDH-TPI DR = inhibits GDH-TPI coupling enzymes in dose response; GDH-TPI coupled enzyme assay, fluorescence, artifact counterscreen; IC50, µM; 170 tested, 79% active; shares compounds with Mtb FBA inh; call rule not given here
Numbers without * were called inactive; . = no result given; + = active, no number. Only some compounds are listed: those with a hit (about 3.8% of all), similar ones and a draw of the others. Cut-off read from the data, not from the text of the source, unless noted: active = inhibition above about 27%; inactive = the rest.

SMILES	PrPC surface inh	Mtb hypoxia inh	Y pestis TopoI	PrP UTR inh	Mtb FBA inh	GDH-TPI counter-1	Mtb FBA confirm	GDH-TPI counter-2	others
COc1ccc(CCNc2oc(-c3ccc(C)cc3)nc2C#N)cc1OC	-1.5	.	16.1	-9.6	51.4*	7.9	70.0*	61.6*
CN1CC2C(c3ccccc3)C3(c4ccccc4)CC2(C3)C1c1ccccc1 (stereo unspecified)	.	1.6	.	.	.	.	.	.
C#CCn1c(=NC(=O)c2sc3ccccc3c2Cl)sc2cc(S(N)(=O)=O)ccc21	-3.5	.	2.4	-1.3	39.0*	42.0*	+	+
O=c1c(-c2ccc([N+](=O)[O-])cc2)coc2c(O)c(O)ccc12	-10.1	.	-0.1	-6.6	-1.5	16.7	.	.
CCOCc1cc(C)[nH]c(=O)c1C#N	-0.9	.	1.7	3.7	67.9*	15.2	174.7*	147.8*
O=C(CNc1cccc2ccccc12)c1ccc([N+](=O)[O-])cc1	-11.1	.	-18.5	-22.1	27.9*	0.8	55.8*	36.1*
Cc1cc(C(O)c2ncc(-c3cccc4ccccc34)[nH]2)ccc1F (stereo unspecified)	-0.7	.	-8.5	.	40.4*	3.1	56.3*	40.6*
CCn1c(C(C#N)=NO)nc2ccccc21	.	-3.0	.	.	.	.	.	.
O=C(OCC#CCSc1nnc(-c2ccc(F)cc2)o1)c1ccc(F)cc1	7.8	.	.	.	.	.	.	.
Cc1cc(=O)oc2cc(OCC(O)Cn3ccnc3)ccc12 (stereo unspecified)	7.5	-9.8	-6.7	6.4	43.4*	27.1	9.9	-0.7
CC=C(C)C(=O)Nc1cccc(C2=NOC3(C2)CC(C(N)=O)N(C(=O)C(C)=CC)C3)c1 (stereo unspecified)	.	10.1	.	.	.	.	.	.
O=C(/C=C/c1ccccc1)NCC(=O)NN=Cc1cccnc1	.	9.9	.	.	.	.	.	.
CC1C(=O)OC2C(O)C34C5CC(C(C)(C)C)C36C(OC(=O)C6O)OC4(C(=O)O5)[C@@]12O (stereo partly specified)	.	6.9	.	.	.	.	.	.
CNc1cncc(-c2ccccc2CO)n1	-10.8	.	6.0	.	73.4*	24.8	+	+
Fc1ccccc1C=NNc1nc2ccccc2o1	.	4.2	.	.	.	.	.	.
O=C(Oc1ccc2c(=O)c(Oc3ccc4ccccc4c3)coc2c1)c1ccco1	1.9	4.8	24.3	-18.2	39.7*	-9.8	42.1*	35.3*
COc1ccc(NC(=O)C2(C)Cc3c(-c4ccc(N(C)C)cc4)ccnc3O2)cc1 (stereo unspecified)	1.0	.	30.9	.	33.5*	18.6	104.3*	91.3*
CC(C)C(N)c1cn(C(CC(N)=O)C(=O)N2CCNCC2)nn1 (stereo unspecified)	.	1.6	.	.	.	.	.	.
C#CCOCCOCCOCCNc1nc(N2CCN(C(=O)CCCCCCCCCCNC(=O)C(CCC(=O)O)n3cc(CCCCCN)nn3)CC2)nc(N2CCN(C(=O)CCCCCCCCCCNC(=O)C(C(C)O)n3cc(C)nn3)CC2)n1 (stereo unspecified)	.	1.7	.	.	.	.	.	.
O=C(Nc1ccc2c(c1)nc1n2CCN(Cc2ccccc2)C1)c1cccs1	-0.4	14.5	2.9	-14.2	2.2	11.9	.	.
COc1cccc(NC(=S)NCc2ccc3c(c2)cc(C)n3C)c1	18.8	7.9	-3.0	-21.2	0.5	2.6	.	.
Cc1noc(C)c1NC(=O)Nc1ccc2c(c1)C(=O)N(C(C)CO)CC(C)C(CN(C)C(=O)Nc1ccc3c(c1)OCO3)O2 (stereo unspecified)	.	8.3	.	.	.	.	.	.
C/C=C(\C)C(=O)O[C@@H]([C@H](O)c1cc2ccc(=O)oc2cc1OC)C(C)(C)O	-0.7	14.6	1.1	-20.7	38.5*	17.9	42.0*	22.6*
CCOC(=O)NN1C(=O)c2ccccc2NC1c1cccs1 (stereo unspecified)	-2.5	13.6	-4.0	-9.5	31.3*	15.0	82.3*	70.3*
CCCCC(=O)Nc1cc(N(C)C)nc2ccccc12	-1.2	.	0.2	-18.2	34.6*	13.8	+	+
SMILES	PrPC surface inh	Mtb hypoxia inh	Y pestis TopoI	PrP UTR inh	Mtb FBA inh	GDH-TPI counter-1	Mtb FBA confirm	GDH-TPI counter-2	others
O=C(NC(=S)Nc1cccc2ncccc12)c1ccco1	0.1	5.8	4.8	-9.3	-3.6	-6.6	.	.
COc1c(F)c(F)cc2c(=O)c(C(=O)O)cn(C3CC3)c12	-3.8	10.9	2.1	-11.9	0.5	9.5	.	.
O=C(NC(Cc1ccc(O)cc1)C(=O)O)c1ccc(C(F)(F)F)cc1 (stereo unspecified)	.	9.0	.	.	.	.	.	.
O=c1c(Cc2ccc(Cl)cc2)c(O)ccn1Cc1ccccc1	5.4	.	-4.8	-22.7	6.4	9.5	.	.
COCCCNC(=O)c1cc2c(-c3ccc(Cl)cc3)nn(C)c2s1	-8.0	.	-0.2	-20.5	74.0*	19.7	76.8*	73.1*
CC(C)COc1ccc(-c2nnc(-c3ccco3)o2)cc1	3.4	7.2	5.9	41.6	42.7*	1.8	53.7*	43.1*
C=CCN(CC=C)Cc1c(O)ccc2c(=O)c(-c3ccccc3)coc12	6.8	.	8.4	-23.8	52.6*	15.4	33.5*	26.7*
COc1cccc(/C=C/C(=O)OCC(=O)c2c(N)n(C)c(=O)n(C)c2=O)c1	-5.8	4.7	2.4	-20.2	63.4*	19.5	85.8*	59.3*
CC(=NNC(=O)c1ccccc1F)c1cccc(NC(=O)c2ccccc2)c1	.	3.0	.	.	.	.	.	.
O=C1c2cnc3nc(SCc4cccc(Cl)c4)nn3c2CC2c3ccccc3CCN12 (stereo unspecified)	2.9	17.2	6.1	-30.9	1.1	-7.6	.	.
CCCCNC(=S)N(CCN(CC)CC)Cc1cc2cc3c(cc2[nH]c1=O)OCO3	-11.3	3.3	2.3	-5.9	32.3*	32.9*	15.8	4.5	GDH-TPI DR=4.92*
Cc1ccc(/C=N/NC(=O)c2cccc(NC(=O)c3ccccc3C)c2)o1	7.7	.	4.0	-20.7	-3.4	13.4	.	.
CCCCn1c2nc3ccccc3nc2c2c(=N)oc(C)nc21	-2.8	-9.7	4.7	-19.4	31.0*	1.7	35.2*	25.5*

Assay outcomes from PubChem.
